Records with an inconclusive call do not appear. The source made the active and inactive calls.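 Rule for the calls, unless noted: active = inhibition above 54%, about 3 SD of non-fluorescent compounds; inactive = the rest.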

Experiment [1] is described as follows: yeast TOR pathway RPL19A-GFP modulators, primary screen, cell-based, S. cerevisiae, multiplex flow cytometry (AID 1862; in the data active = percent of DMSO control GFP below about 86%;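 note: lower values mimic rapamycin by blocking the RPL19A rise seen in DMSO cells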). As to conditions: S. cerevisiae RPL19A-GFP strain, flow cytometry fluorescence, 3 h; at 10 µM; stronger effect = lower value.
Experiment [2] can be described thus: modulators of MEP2-GFP levels in yeast, primary screen, S. cerevisiae, multiplex flow cytometry (AID 1867;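 active = GFP response, as percent of the DMSO control, above the screen-wide mean plus 3 SD, about 139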;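 note: median GFP channel fluorescence of barcode-gated MEP2-GFP cells measured by flow cytometry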). Particulars: S. cerevisiae MEP2-GFP strain, 3 h, at 10 µM, stronger effect = higher value, 100% means same as DMSO wells.
The nature of experiment [3]: modulators of CIT2-GFP expression in yeast, primary screen, S. cerevisiae, GFP fusion, multiplex flow cytometry (AID 1870;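 active = percent response above a set limit, the screen-wide mean plus 3 SD, cut at about 130% in these data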;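 note: barcoded CIT2-GFP strain pooled with four other GFP strains with rapamycin as positive control; median GFP fluorescence per well over plate mean of DMSO wells so 100% = DMSO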). Particulars: 3 h, at 10 µM, stronger effect = higher value.
Experiment [4] can be described thus: modulators of LAP4-GFP expression in yeast, primary screen, S. cerevisiae, multiplex flow cytometry (AID 1873;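 active = GFP signal, as percent of the solvent control, above the screen mean plus 3 SD, about 149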). As to conditions: 3 h, at 10 µM, stronger effect = higher value.
The nature of experiment [5]: modulators of AGP1-GFP expression in yeast TOR pathway, primary screen, cell-based, multiplex flow cytometry, S. cerevisiae (AID 1887;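 active = GFP signal above the screen-wide mean plus 3 SD, that is over about 124.5% of the solvent control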;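 note: AGP1-GFP fusion strain of S. cerevisiae within a five-strain barcoded multiplex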). As to conditions: 3 h, at 10 µM, stronger effect = higher value.
The nature of experiment [6]: inhibitors of CD8+ T cell-vesicle binding, pilot screen, LFA-1/ICAM-1 modulator project, MLPCN validation set, flow cytometry (AID 2523;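 active = response below a set limit, under 55% cells CD8-positive and vesicle-bound, and CD8 cells' 90th-percentile brightness under 279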;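 for vesicle binding response: mean PE anti-B7-1 fluorescence of CD8+ cells relative to row control; 100% = QL9-loaded vesicles with DMSO vehicle in the same plate row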). As to conditions: 2C mouse CD8+ T cells, at 7 µM, stronger effect = lower value; double positive events: measured here: CD8+/vesicle+ event percentage.
The target of experiment [7] is Integrin beta-1 (Homo sapiens) + Integrin alpha-4 (Homo sapiens) (UniProt P13612+P05556). The experiment is described as follows: inhibition of HUTS-21 binding to VLA-4, pilot screen, VLA-4 allosteric modulator project, U937 cells, HUTS-21 mAb, flow cytometry, validation set (AID 2674;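 active = inhibition above 50%, about 3 SD of the validation set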;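 note: antibody binding induced by the VLA-4 ligand LDV present at three times its Kd; 0% = LDV ligand with antibody and no compound and 100% = antibody without LDV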). As to conditions: HUTS-21 LIBS mAb binding, at 6.7 µM, stronger effect = higher value, binding induced by LDV ligand.
Chain of Integrin beta-1 (Homo sapiens) + Integrin alpha-4 (Homo sapiens) (P05556 whole entry, looked up): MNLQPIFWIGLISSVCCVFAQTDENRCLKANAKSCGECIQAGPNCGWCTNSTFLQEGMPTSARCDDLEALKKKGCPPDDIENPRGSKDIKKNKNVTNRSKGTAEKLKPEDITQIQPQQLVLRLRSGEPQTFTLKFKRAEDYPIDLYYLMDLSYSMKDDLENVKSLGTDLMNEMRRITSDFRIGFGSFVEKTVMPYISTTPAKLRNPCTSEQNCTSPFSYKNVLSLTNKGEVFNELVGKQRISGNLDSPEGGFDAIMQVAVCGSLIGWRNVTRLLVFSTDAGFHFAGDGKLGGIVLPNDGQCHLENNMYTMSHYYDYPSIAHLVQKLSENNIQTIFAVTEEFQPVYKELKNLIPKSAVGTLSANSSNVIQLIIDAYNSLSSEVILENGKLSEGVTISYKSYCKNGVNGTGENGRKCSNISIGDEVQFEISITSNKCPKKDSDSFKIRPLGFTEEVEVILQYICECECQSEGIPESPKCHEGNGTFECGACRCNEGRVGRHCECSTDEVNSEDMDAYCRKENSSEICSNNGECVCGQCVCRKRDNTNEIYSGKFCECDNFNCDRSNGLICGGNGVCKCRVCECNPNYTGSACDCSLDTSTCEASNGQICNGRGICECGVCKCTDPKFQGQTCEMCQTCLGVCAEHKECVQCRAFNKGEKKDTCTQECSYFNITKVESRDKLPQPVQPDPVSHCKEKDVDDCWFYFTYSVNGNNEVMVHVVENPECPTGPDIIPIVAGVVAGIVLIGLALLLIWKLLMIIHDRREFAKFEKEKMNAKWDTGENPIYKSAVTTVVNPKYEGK
Chain of Integrin beta-1 (Homo sapiens) + Integrin alpha-4 (Homo sapiens) (P13612 whole entry, looked up): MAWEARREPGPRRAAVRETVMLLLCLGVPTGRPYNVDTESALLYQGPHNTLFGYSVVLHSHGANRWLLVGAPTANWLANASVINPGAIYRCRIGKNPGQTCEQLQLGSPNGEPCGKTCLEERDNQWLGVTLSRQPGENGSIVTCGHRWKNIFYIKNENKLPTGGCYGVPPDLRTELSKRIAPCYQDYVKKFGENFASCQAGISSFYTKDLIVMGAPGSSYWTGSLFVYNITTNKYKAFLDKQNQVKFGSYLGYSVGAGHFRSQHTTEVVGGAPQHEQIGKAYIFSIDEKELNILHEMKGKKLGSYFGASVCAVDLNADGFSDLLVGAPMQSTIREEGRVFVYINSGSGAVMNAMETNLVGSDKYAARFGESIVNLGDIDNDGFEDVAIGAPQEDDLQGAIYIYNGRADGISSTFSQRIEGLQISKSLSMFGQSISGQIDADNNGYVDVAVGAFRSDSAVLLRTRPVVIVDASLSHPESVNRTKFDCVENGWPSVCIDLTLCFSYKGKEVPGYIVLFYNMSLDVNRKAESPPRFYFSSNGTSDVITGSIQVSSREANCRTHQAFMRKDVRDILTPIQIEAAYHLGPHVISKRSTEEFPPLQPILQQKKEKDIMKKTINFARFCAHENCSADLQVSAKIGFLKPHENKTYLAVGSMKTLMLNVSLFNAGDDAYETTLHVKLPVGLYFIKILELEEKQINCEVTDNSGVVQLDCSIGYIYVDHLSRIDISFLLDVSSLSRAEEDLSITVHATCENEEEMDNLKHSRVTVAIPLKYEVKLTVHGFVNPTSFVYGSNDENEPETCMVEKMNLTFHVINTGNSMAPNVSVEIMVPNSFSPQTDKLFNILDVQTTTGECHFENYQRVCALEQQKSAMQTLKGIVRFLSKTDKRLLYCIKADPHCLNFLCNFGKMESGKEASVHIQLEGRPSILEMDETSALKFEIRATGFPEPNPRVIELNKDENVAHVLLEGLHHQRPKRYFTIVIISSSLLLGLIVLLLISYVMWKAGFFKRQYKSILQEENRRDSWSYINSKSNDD

Experiment [8] is described as follows: superoxide lowering in aged yeast cells, pilot screen, validation compound set (AID 2706;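 active = superoxide response below 65% of plate, a cut near 3 SD across the whole screen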;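 note: yeast exposed to compound for one week at 30 degrees C before staining; 100% = mean of all compound wells on the same plate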). Particulars: S. cerevisiae aging, superoxide DHE fluorescence; at 10 µM; stronger effect = lower value.
The target in experiment [9] is Beta-adrenergic receptor kinase 1 (Homo sapiens) (UniProt P25098). The experiment is described as follows: GRK2 binders displacing RNA aptamer, biochemical, validation, human GRK2, bead flow cytometry (AID 488806;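 active = aptamer binding inhibition above 30%, about 3 SD of noise from non-fluorescent compounds; inactive = inhibition at or below 30%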). Particulars: bead-bound GRK2, FAM-aptamer displacement, at 10 µM, stronger effect = higher value.
Chain of Beta-adrenergic receptor kinase 1 (Homo sapiens) (P25098 whole entry, looked up): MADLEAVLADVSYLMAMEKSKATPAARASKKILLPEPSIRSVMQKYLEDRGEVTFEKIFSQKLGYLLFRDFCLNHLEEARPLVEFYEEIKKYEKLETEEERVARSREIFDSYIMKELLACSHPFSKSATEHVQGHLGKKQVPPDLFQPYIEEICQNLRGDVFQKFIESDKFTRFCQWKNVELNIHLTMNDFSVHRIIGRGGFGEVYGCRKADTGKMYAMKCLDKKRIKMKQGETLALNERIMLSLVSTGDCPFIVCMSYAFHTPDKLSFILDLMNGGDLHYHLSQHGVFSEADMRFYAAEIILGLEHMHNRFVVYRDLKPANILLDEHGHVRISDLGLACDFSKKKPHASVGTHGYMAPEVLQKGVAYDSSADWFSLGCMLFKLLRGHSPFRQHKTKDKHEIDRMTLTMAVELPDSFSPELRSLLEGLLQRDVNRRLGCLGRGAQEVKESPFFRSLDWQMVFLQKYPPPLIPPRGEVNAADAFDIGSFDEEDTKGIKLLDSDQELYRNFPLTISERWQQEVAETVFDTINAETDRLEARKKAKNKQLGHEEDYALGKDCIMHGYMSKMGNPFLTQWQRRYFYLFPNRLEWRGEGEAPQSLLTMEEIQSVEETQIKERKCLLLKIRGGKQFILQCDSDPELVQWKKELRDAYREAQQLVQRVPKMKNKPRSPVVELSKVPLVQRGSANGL
The target in experiment [10] is Beta-2 adrenergic receptor (Homo sapiens) (UniProt P07550). Description: beta2AR agonists driving receptor internalization, pilot screen, cell-based, FAP fluorogen, flow cytometry, validation set (AID 504459;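 active = percent response above 42, roughly 3 SD of non-fluorescent test compounds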;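 note: agonist-driven loss of surface beta2AR via internalization measured by FAP dye flow cytometry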). As to conditions: Am2.2-beta2AR cells, FAP surface receptor flow cytometry; at 10 µM; stronger effect = higher value.
Chain of Beta-2 adrenergic receptor (Homo sapiens) (P07550 whole entry, looked up): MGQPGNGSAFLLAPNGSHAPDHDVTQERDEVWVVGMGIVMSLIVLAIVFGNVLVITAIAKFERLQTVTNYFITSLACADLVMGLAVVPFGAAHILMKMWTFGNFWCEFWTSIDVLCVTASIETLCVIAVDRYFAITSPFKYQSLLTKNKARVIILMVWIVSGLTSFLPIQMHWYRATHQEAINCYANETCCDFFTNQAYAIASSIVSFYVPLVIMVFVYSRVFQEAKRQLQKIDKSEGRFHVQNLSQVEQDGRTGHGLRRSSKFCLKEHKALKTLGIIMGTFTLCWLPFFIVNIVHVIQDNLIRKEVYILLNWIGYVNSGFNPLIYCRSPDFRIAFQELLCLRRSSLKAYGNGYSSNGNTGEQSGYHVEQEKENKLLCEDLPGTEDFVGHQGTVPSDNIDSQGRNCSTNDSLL
Experiment [11] deals with AP-2 complex subunit beta (Homo sapiens) (UniProt P63010). Description: inhibitors of arrestin peptide binding to AP2, pilot screen, biochemical, validation set, GST-AP2 beads, flow cytometry (AID 504541).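 Note: AP2 carries R879A mutation and is captured from E. coli lysate; bead-bound FITC arrestin peptide fluorescence measuring arrestin peptide binding to AP2; 0% = DMSO wells and 100% = excess unlabeled arrestin peptide control.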 Particulars: FITC arrestin peptide, at 10 µM, stronger effect = higher value, AP2 beta2 appendage fragment, R879A mutant.
Chain of AP-2 complex subunit beta (Homo sapiens) (P63010 whole entry, looked up, the tested form may be a part, one chain of several): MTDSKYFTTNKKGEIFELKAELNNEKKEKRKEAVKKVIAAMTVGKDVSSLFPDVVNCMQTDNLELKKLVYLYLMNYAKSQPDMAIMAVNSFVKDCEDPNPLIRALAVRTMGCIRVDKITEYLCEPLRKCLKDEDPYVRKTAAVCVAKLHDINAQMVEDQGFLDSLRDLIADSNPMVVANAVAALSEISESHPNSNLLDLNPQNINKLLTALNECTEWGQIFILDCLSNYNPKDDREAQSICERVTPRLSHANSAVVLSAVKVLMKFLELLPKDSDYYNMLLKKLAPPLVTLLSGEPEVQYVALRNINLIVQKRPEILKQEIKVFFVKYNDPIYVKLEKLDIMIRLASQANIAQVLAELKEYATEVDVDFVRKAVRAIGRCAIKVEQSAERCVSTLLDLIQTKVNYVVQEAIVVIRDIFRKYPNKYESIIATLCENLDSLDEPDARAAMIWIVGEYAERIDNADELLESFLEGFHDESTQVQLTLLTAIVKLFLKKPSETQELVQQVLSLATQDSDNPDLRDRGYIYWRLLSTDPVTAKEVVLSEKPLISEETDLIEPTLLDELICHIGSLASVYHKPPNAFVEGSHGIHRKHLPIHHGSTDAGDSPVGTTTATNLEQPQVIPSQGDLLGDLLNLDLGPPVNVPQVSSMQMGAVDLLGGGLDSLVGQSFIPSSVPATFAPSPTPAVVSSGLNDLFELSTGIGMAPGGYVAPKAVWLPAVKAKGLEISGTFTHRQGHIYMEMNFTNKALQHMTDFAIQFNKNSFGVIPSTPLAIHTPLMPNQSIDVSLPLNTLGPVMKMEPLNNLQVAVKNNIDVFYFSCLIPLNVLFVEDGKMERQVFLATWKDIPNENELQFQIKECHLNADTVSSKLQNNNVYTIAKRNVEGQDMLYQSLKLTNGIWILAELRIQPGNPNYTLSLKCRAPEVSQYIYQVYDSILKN
Experiment [12] is described as follows: yeast V-ATPase proton transport modulators, S. cerevisiae, pHLuorin, HTS validation (AID 504600; in the data active = response above about 15%;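 note: plate controls were DMSO for no effect and reference compound for full effect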). As to conditions: S. cerevisiae pHLuorin cytosolic pH, at 10 µM, stronger effect = higher value.
The test system of experiment [13] is anti-desmoglein-3 scFv antibody binding to human DSG3. Description: inhibitors of anti-DSG3 scFv binding to DSG3, pilot screen, biochemical, validation compound set, bead-based, flow cytometry (AID 588368;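 active = binding below the plate cutoff, the plate median minus 3 SD, with a reading above zero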;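 note: signal is the median channel fluorescence of bead-bound GFP antibody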). As to conditions: Protein G beads, DSG3-Fc, scFv-GFP binding, at 10 µM, stronger effect = lower value.
Experiment [14] in a line: inhibitors of fungal efflux pumps CDR1, CDR2, MDR1, pilot screen, validation compound set, multiplex, phenotypic (AID 588506;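 active = efflux inhibition above 0.42, the validation set average plus 4 SD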;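 note: Nile Red retained in cells so higher fluorescence means more efflux inhibition; 0 = negative control wells and 1 = enniatin B 25 µM full block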). As to conditions: S. cerevisiae pump-expressing triplex, Nile Red efflux flow cytometry; at 10 µM; stronger effect = higher value; the pumps come from Candida albicans.
Experiment [15] concerns the target ATP-binding cassette sub-family B member 6 (Homo sapiens) (UniProt Q9NP58). The experiment is described as follows: ABCB6 transporter inhibitors, pilot screen, K562-ABCB6 cells, flow cytometry, validation set (AID 588550;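 active = inhibition above the screen-wide mean plus 3 SD, about 51%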;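 note: 0% = DMSO wells and 100% = benzethonium chloride 70 µM positive control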). As to conditions: K562-ABCB6 porphyrin accumulation, 1 h, at 10 µM, stronger effect = higher value.
The nature of experiment [16]: promoters of myeloid differentiation in arrested cells, primary screen, cell-based, GFP/MAC1 double positive, flow cytometry, validation set (AID 588685;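 active = differentiation response of at least 50%, scaled between solvent and reference control, from cells with both markers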;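 note: compound exposure lasts four days before antibody staining and flow analysis; 0% = DMSO wells and 100% = 5 µM fulvestrant positive control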). As to conditions: ER-HoxA9 marrow cells, stronger effect = higher value, normalized: vehicle 0, fulvestrant 100.

Chain of ATP-binding cassette sub-family B member 6 (Homo sapiens) (Q9NP58 whole entry, looked up): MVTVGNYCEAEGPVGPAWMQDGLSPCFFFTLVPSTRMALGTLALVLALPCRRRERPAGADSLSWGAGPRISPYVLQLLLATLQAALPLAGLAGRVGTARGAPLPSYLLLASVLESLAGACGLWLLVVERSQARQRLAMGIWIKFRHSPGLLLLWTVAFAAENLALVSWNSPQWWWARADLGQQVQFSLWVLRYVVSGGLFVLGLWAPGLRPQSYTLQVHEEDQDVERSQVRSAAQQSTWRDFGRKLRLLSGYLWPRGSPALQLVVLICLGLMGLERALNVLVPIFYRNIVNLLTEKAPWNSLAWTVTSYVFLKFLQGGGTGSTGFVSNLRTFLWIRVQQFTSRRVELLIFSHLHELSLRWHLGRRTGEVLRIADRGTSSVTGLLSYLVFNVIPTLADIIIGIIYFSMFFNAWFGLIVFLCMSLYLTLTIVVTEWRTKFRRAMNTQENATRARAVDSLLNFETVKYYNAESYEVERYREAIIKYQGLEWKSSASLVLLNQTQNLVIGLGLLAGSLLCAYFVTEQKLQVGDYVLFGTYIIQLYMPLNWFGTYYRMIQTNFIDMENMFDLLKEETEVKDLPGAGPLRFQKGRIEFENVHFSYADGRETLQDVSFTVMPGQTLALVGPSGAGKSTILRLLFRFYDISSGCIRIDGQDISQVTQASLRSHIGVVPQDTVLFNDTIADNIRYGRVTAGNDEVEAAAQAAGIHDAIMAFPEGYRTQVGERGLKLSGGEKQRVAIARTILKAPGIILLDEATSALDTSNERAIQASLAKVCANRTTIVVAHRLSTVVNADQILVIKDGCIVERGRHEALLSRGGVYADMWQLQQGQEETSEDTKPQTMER

For the molecule `COc1ccc(-c2cc(=Nc3ccc(C)cc3)c3ccccc3o2)cc1`, the percent of DMSO control GFP in [1] is 97.3% (inactive). Also, the values for the GFP response vs DMSO in experiment [2] and in experiment [4] were 106% (inactive) and 132% (inactive), respectively. Moreover, the percent response of DMSO control in [3] is 93.8% (inactive). Besides, the GFP response, % of DMSO in experiment [5] is 104% (inactive). Further, the double positive events in experiment [6] came to 60.2%. Moreover, the vesicle binding response in experiment [6] was 195% (inactive). The inhibition in experiment [7] was 16.8% (inactive); in [11] it was -0.02% (inactive); in experiment [15] it was 5% (inactive). Also, the superoxide response (% of plate) in experiment [8] is 99.5% (inactive). The aptamer binding inhibition in experiment [9] is 0% (inactive). Also, the response in experiment [10] is -21.4% (inactive); in [12], 7.52% (inactive). The binding (% of control) in experiment [13] was 97.3% (inactive). For the same molecule, in experiment [14], the efflux inhibition (fraction of control) is -0.04 (inactive). For the same molecule, in experiment [16], the differentiation response is -9.91% (inactive).
`O=C(/C=C/Sc1ccccc1)c1ccccc1`: in [1], the percent of DMSO control GFP was 106% (inactive). Besides, the GFP response vs DMSO is 101% (inactive) in experiment [2] and 112% (inactive) in experiment [4]. In experiment [3], the percent response of DMSO control is 100% (inactive). The GFP response, % of DMSO in experiment [5] was 94.6% (inactive). This molecule also showed a double positive events in [6] of 63.9%. In addition, the vesicle binding response in [6] was 263% (inactive). Further, the inhibition in experiment [7] is -15% (inactive); in experiment [11] it was 14.1% (inactive); in experiment [15] it was -13% (inactive). In addition, the superoxide response (% of plate) in experiment [8] is 109% (inactive). In addition, the aptamer binding inhibition in [9] was -1% (inactive). Also, the response in [10] was 28.9% (inactive); in experiment [12], -5.17% (inactive). Besides, the binding (% of control) in experiment [13] is 103% (inactive). In [14], the efflux inhibition (fraction of control) was -0.01 (inactive). Further, in experiment [16], the differentiation response is 37.4% (inactive).
Regarding `CCCCN1C[C@H](O)[C@@H](O)[C@H](O)[C@H]1CO`, the percent of DMSO control GFP in experiment [1] is 102% (inactive). The values for the GFP response vs DMSO in experiment [2] and in experiment [4] were 99.6% (inactive) and 103% (inactive), respectively. For the same molecule, the percent response of DMSO control in experiment [3] is 95.7% (inactive). For the same molecule, the GFP response, % of DMSO in experiment [5] is 113% (inactive). The double positive events in experiment [6] was 64.9%. Besides, in [6], the vesicle binding response is 203% (inactive). For the same molecule, the inhibition in [7] was 13.4% (inactive); in experiment [11], -12.1% (inactive); in [15], 0% (inactive). For the same molecule, the superoxide response (% of plate) in experiment [8] is 104% (inactive). For the same molecule, in experiment [9], the aptamer binding inhibition was 5% (inactive). Further, the response is -17% (inactive) in experiment [10] and 5.64% (inactive) in experiment [12]. For the same molecule, in experiment [13], the binding (% of control) is 104% (inactive). The efflux inhibition (fraction of control) in experiment [14] was -0.04 (inactive). Besides, the differentiation response in experiment [16] was 0.92% (inactive).
For the molecule `COc1ccc(C2=NOC(COc3ccc4c(C)cc(=O)oc4c3)C2)c(OC)c1` (stereo not given), the percent of DMSO control GFP in experiment [1] is 99% (inactive). The GFP response vs DMSO in experiment [2] was 94.6% (inactive); in [4], 116% (inactive). Moreover, in experiment [3], the percent response of DMSO control is 96% (inactive). In experiment [5], the GFP response, % of DMSO is 91.3% (inactive). The molecule also had a double positive events in [6] of 62.4%. In addition, the vesicle binding response in [6] is 171% (inactive). Further, the inhibition in [7] is -11.8% (inactive); in experiment [11], 2.4% (inactive); in [15], 10% (inactive). In addition, in experiment [8], the superoxide response (% of plate) was 99.1% (inactive). The aptamer binding inhibition in experiment [9] was 4% (inactive). Also, the figures for the response in experiment [10] and in experiment [12] were 12.7% (inactive) and 1.1% (inactive), respectively. For the same molecule, the binding (% of control) in [13] is 95.6% (inactive). Also, in [14], the efflux inhibition (fraction of control) is 0.04 (inactive). Besides, in experiment [16], the differentiation response is 3.45% (inactive).
On to `COc1ccc(-c2c3c(=O)n(C)c(=O)n(C)c3cn2C2CCCCC2)cc1`, for which, in experiment [1], the percent of DMSO control GFP was 95.2% (inactive). Also, the GFP response vs DMSO in [2] is 109% (inactive); in experiment [4], 113% (inactive). In addition, in experiment [3], the percent response of DMSO control is 88.2% (inactive). Also, the GFP response, % of DMSO in [5] was 92.6% (inactive). Also, in experiment [6], the double positive events was 58.5%. Further, the vesicle binding response in experiment [6] is 132% (inactive). The figures for the inhibition in experiment [7], in experiment [11] and in experiment [15] were -14.1% (inactive), 1.05% (inactive) and 9% (inactive), respectively. The superoxide response (% of plate) in experiment [8] is 106% (inactive). The aptamer binding inhibition in experiment [9] was -1% (inactive). Further, the response was 14.9% (inactive) in experiment [10] and 2.1% (inactive) in experiment [12]. In experiment [13], the binding (% of control) is 95.5% (inactive). Moreover, in experiment [14], the efflux inhibition (fraction of control) was 0.05 (inactive). Besides, the differentiation response in experiment [16] is -16.8% (inactive).
